Inhibition data for 102 compounds are collected here from PubChem BioAssay.

The target in the assay is Pantothenate synthetase (Mycobacterium tuberculosis (strain ATCC 25618 / H37Rv)) (UniProt P9WIL5). In words: Coupled enzyme confirmation of inhibitors against recombinant Mtb PanC (AID 375).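 Further: 0% = full reaction with vehicle and 100% = no enzyme background.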 Particulars: coupled enzyme assay; at 10 µM, active compounds read high.

A number with no mark means an inactive call. How the calls were made is not given here.

Pantothenate synthetase (Mycobacterium tuberculosis (strain ATCC 25618 / H37Rv)), sequence (P9WIL5 whole entry, looked up): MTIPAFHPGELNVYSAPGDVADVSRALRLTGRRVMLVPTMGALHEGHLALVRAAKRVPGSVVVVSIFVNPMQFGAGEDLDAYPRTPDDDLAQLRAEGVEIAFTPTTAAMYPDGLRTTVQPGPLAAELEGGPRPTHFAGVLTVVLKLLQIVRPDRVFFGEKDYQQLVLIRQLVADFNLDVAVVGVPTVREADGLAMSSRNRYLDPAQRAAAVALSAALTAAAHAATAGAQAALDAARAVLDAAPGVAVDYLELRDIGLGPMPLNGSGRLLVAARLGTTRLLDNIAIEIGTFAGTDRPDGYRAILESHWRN

In general, inhibition refers to the share of the control response that was lost under treatment. As to `O=C(O)CC(NC(=O)c1ccccc1NC(=O)c1ccccc1)C(=O)O` (configuration not stated), the inhibition was 0%. For `CN(Cc1ccccc1)Cc1c[nH]c2ccccc12`, the inhibition was 0%.

With `CCOC(=O)N1CCC(NC(=O)CCC(=O)N2CC(C)Oc3ccc(Cl)cc32)CC1` (configuration not stated), the inhibition was 2%.

Regarding `Cc1ccccc1Nc1nc(N)nc(CSCc2c(C)noc2C)n1`, the inhibition is 0%. Take `CC(C)OC(=O)CSc1nc2cccnc2n1C1CCCCC1`: the inhibition was 4%. For `c1coc(CN2CN=C(Nc3nc4ccccc4s3)NC2)c1`, the inhibition is 0%.

As for `CCN=C1SC(CC(=O)Nc2ccccc2)C(=O)N1CC` (configuration not stated), the inhibition was 5%. Turning to `O=C1c2ccccc2S(=O)(=O)N1CC(O)Cn1c2ccccc2c2ccccc21` (configuration not stated), the inhibition was 0%.

Regarding `COc1ccc(N2CCN(C(c3cccc(OC)c3OC)c3nnnn3C3CCCC3)CC2)cc1` (configuration not stated), the inhibition is 0%. `Cc1cccc2sc(NC(=O)Cn3cccc3)nc12`: the inhibition is 0%.

Take `NC(=O)c1c(NC(=O)CSc2nnc(-c3ccco3)n2-c2ccccc2)sc2c1CCC2`: the inhibition is 0%. Take `CCOc1cc(C)c(C(C)C)cc1S(=O)(=O)N1CCN(C)CC1`: the inhibition is 0%.

Regarding `CCOc1ccc(OCC)c(NC(=O)C2CCN(S(=O)(=O)c3cnc[nH]3)CC2)c1`, the inhibition was 4%.

As to `CCn1c(SCC(=O)NCc2ccco2)nc2c(c1=O)SC(C)C2` (configuration not stated), the inhibition was 8%. Turning to `Cc1ccc(-c2nnc(N3CCN(C(=O)CN4C(=O)c5ccccc5C4=O)CC3)c3ccccc23)cc1`, the inhibition was 0%.

Consider `O=C(c1sc2ccccc2c1Cl)N(Cc1cccs1)C1CCS(=O)(=O)C1` (configuration not stated), for which the inhibition is 0%.

Turning to `O=C(Nc1cccc2ccccc12)N1CCOCC1`, the inhibition is 0%. For `Cc1nc(C)c(C(=O)C2=C(O)C(=O)N(CCN3CCOCC3)C2c2ccco2)s1` (configuration not stated) the value was 9%; for `COCCn1c(=O)[nH]c2cc(C(=O)N3CCN(Cc4ccc5c(c4)OCO5)CC3)ccc2c1=O`, 0%; for `CC(C)c1ccc(NC(=O)C2CC(=O)N(C(C)C)C2)cc1` (configuration not stated), 5%. Regarding `CCCC(=O)N(c1ccc2oc(=O)sc2c1)S(=O)(=O)c1ccccc1`, the inhibition was 0%.

On to `CCCNC(=O)Nc1ccccc1C(=O)Nc1ccc(OC)cc1`, for which the inhibition is 2%. For `CCCOc1ccc(NC2=CC(=O)CC(C)(C)C2)cc1` the value was 0%; for `CCc1nccn1S(=O)(=O)c1ccc(C)c(C)c1`, 0%; for `O=C(Nc1nnc(COc2ccc(F)cc2)s1)c1cccs1`, 5%.

For `O=C(CC(=O)c1cc(Cl)ccc1O)c1ccccc1`, the inhibition was 0%. For `CCC(=O)Nc1ccc(Cl)c(NC(=O)C(C)C)c1` the value was 3%; for `O=C(NCCCN1CCN(c2cccc(Cl)c2)CC1)c1ccc(N2CCCC2=O)cc1`, 1%; for `O=c1c2ccccc2nnn1CSc1nnc2sc3ccccc3n12`, 0%. As to `O=C(O)C1C2CCC(O2)C1C(=O)NCCC1=CCCCC1` (configuration not stated), the inhibition was 3%. For `CCC1CCCCN1CCCNC(=O)c1ccc(CS(=O)(=O)Cc2ccccc2F)o1` (configuration not stated), the inhibition is 4%. On to `Cc1cccc(CC2CC(=O)N(c3ccccc3)C2=O)c1` (configuration not stated), for which the inhibition was 0%. Turning to `CCCn1c(=O)c2[nH]c(C3CCCC3)nc2n(CCC)c1=O`, the inhibition was 7%. For `O=C(c1cc2n(n1)C(C(F)(F)F)CC(c1ccc(Cl)cc1)N2)N1CCCC1` (configuration not stated) the value was 5%; for `CCN(CC)Cc1csc(C(N)=O)c1`, 5%. For `NC(=O)c1c(NC(=O)Cc2cccs2)sc2c1CCC2` the value was 0%; for `CCOC(=O)CSc1nc2cccnc2n1-c1ccc(F)cc1`, 2%; for `CCC(C(=O)N1CCc2cc(OC)c(OC)cc2C1)c1ccccc1` (configuration not stated), 0%. Regarding `Cc1cccc2c(=O)oc(-c3ccc4c(c3)C(=O)N(CC3CCCO3)C4=O)nc12` (configuration not stated), the inhibition was 0%. Turning to `CC(CN1CCCCC1)OC(=O)c1ccc(Cl)cc1Cl` (configuration not stated), the inhibition is 0%. On to `COc1ccc(-c2nnc(SCC(=O)Nc3ccc(Cl)cc3)n2C)cc1`, for which the inhibition was 0%.

Take `C=CCN(C(=O)CNS(=O)(=O)c1ccccc1)C(C(=O)NCCOC)c1ccncc1` (configuration not stated): the inhibition is 0%. As to `Cc1ccc2cc3cc(C(=O)NCCN4CCOCC4)oc3nc2c1`, the inhibition was 4%.

As to `O=C1c2ccccc2C(O)(Cc2ccccc2)N1Cc1ccco1` (configuration not stated), the inhibition is 2%. As for `Cc1noc(C)c1CSc1nnc2scc(-c3ccc(Cl)cc3)n12`, the inhibition was 0%. Take `COc1ccc(C2c3c(oc4ccccc4c3=O)C(=O)N2Cc2ccncc2)cc1OC` (configuration not stated): the inhibition is 6%. For `CS(=O)(=O)c1ccc2nc(NC(=O)CCC(=O)c3cccs3)sc2c1` the value was 1%; for `Nc1c(C2=NCCO2)nnn1Cc1ccccc1`, 0%; for `Cc1cc(NC(=O)CSc2nc(CCC3CCCC3)nc3ccccc23)no1`, 3%. With `COc1ccccc1CNC(=O)CCNC(=O)Cn1ccc2ccccc2c1=O`, the inhibition was 6%. For `O=C(CCCn1c(=S)[nH]c2cc3c(cc2c1=O)OCO3)N1CCN(c2ccccc2F)CC1`, the inhibition was 0%. On to `COC(=O)c1[nH]c2ccc(C)cc2c1NC(=O)CN1CCCc2ccccc21`, for which the inhibition was 3%.

On to `COc1ccc(-c2nc(C)sc2CC(=O)O)cc1`, for which the inhibition was 4%. Take `CC(C(=O)NCc1cccnc1)N1C(=O)c2ccccc2C1=O` (configuration not stated): the inhibition is 0%. For `CCc1nnc2c3cnn(-c4ccccc4)c3ncn12` the value was 0%; for `Cn1nc(C(=O)Nc2cccc(C(F)(F)F)c2)ccc1=O`, 0%. Regarding `C=C(Cl)COC(=O)[C@H]1C2C=CC(C2)C1C(=O)O` (some centres not stated), the inhibition was 2%. `CCOC(=O)C1CCN(C(=O)c2c(-c3c(Cl)cccc3Cl)noc2C)CC1`: the inhibition was 0%.

Consider `COc1cccc(-c2nnn(CC(=O)O)n2)c1`, for which the inhibition is 0%. For `Cc1onc(-c2ccccc2Cl)c1C(=O)Nc1cnn(Cc2ccccc2)c1` the value was 0%; for `CC(=O)n1nc(-c2ccco2)nc1SCc1ccccc1`, 0%. With `Cc1ccc(CCNC(=O)C2CCN(S(=O)(=O)c3ccc4c(c3)CCC(=O)N4)CC2)cc1`, the inhibition was 0%. For the compound `CCn1nc(C(=O)OCC(=O)N2CCc3ccccc32)c2ccccc2c1=O`, the inhibition is 7%. Consider `COC(=O)Cn1cnc2sc(C)c(S(=O)(=O)N3CCC(C)CC3)c2c1=O`, for which the inhibition is 4%. With `CCOc1ccc(NCc2nnc(SCC(=O)Nc3cc(C)on3)n2-c2ccccc2OC)cc1`, the inhibition is 13%. For `O=C(O)C1CCCCC1C(=O)Nc1ccccn1` (configuration not stated), the inhibition was 0%. For `Cc1cccc(C)c1NC(=O)CS(=O)CC(=O)NC1CCCc2ccccc21` (configuration not stated) the value was 12%. Turning to `CCn1c(NCc2ccc(N(C)C)cc2)nc2ccccc21`, the inhibition is 0%. In the case of `O=C(O)c1ccc(-n2nc(C(F)(F)F)c3c2-c2ccoc2CC3)cc1`, the inhibition is 0%. Take `CCc1ccc2c(CN(CC)Cc3nc4ccccc4c(=O)[nH]3)cc(=O)oc2c1`: the inhibition is 0%.

For the compound `CCN(CC)c1nc2cc(OC)ccc2cc1C#N`, the inhibition is 0%. For the compound `COc1ccc2cc(CN(Cc3ccco3)C(c3nnnn3C3CCCCC3)C(C)C)c(=O)[nH]c2c1` (configuration not stated), the inhibition is 5%. Consider `COc1ccc(CCNC(=O)CCN2C(=O)C3CC=CCC3C2=O)cc1OC` (configuration not stated), for which the inhibition was 0%. As to `Cc1cc(C)n(C2=NS(=O)(=O)c3ccccc32)n1`, the inhibition was 1%.

Turning to `Cn1c(-n2c(-c3ccco3)nc3ccccc3c2=O)nc2ccccc21`, the inhibition was 2%. Turning to `COc1ccc(-c2ccc(-c3noc(-c4cccs4)n3)c(OC)n2)cc1`, the inhibition is 0%. Regarding `O=C(CSc1nnc(-c2cnccn2)n1Cc1ccco1)c1ccc(Cl)cc1`, the inhibition was 0%. As for `CCC(C)OC(=O)n1ccc(C(=O)Nc2nccs2)n1` (configuration not stated), the inhibition is 0%. For `O=C(Cn1cc2c(n1)CCCCC2)N1CCc2ccccc21`, the inhibition is 0%. In the case of `N#CC1(c2ccccc2)CCC(=NO)CC1` (configuration not stated), the inhibition is 0%. For `COCCCn1c(=N)c(C(=O)NCC2CCCO2)cc2c(=O)n3cccc(C)c3nc21` (configuration not stated) the value was 0%; for `Cc1ccc(NC(=O)CSc2nnc(-c3cnccn3)n2Cc2ccco2)cc1C`, 0%. On to `Cc1nc2cc(NC(=O)N3c4ccccc4CC3C)ccc2o1` (configuration not stated), for which the inhibition is 0%. As for `O=C(COc1ccccc1)N1CCN(C(=O)c2cccc(F)c2)CC1`, the inhibition is 1%.

In the case of `COc1ccc(-c2nc(C#N)c(NCCCN(C)C)o2)cc1OC`, the inhibition is 0%. With `CN(CC(O)COCc1cccs1)C1CCCCC1` (configuration not stated), the inhibition is 1%. For `COc1ccc(-n2nnc3c(=O)n(C/C=C/c4ccccc4)cnc32)cc1` the value was 2%; for `O=C(c1cc(S(=O)(=O)N2CCOCC2)ccc1F)N1CCCc2ccccc21`, 1%. For `CCOc1ccc(OCc2ccc(C(=O)Nc3cccc(C)n3)o2)cc1` the value was 7%; for `CCC(=O)N/C(N)=N/c1nc(C)c2cc(OC)ccc2n1`, 0%. As for `Nn1cnnc1SCC(=O)Nc1ccc2c(c1)OCCO2`, the inhibition was 0%.

Consider `Cn1c(=O)c2c(nc(N3CCCCC3)n2CCSc2nc3ccccc3o2)n(C)c1=O`, for which the inhibition was 8%.

For the compound `O=S(=O)(c1ccc2nc(Cc3cccc(C(F)(F)F)c3)[nH]c2c1)N1CCOCC1`, the inhibition was 0%. `c1cnc2c(SCc3ccc(-c4nnco4)cc3)cccc2c1`: the inhibition is 2%. On to `CC1(C)OC(=O)C(=CNC(CCC(N)=O)C(=O)O)C(=O)O1` (configuration not stated), for which the inhibition is 3%. For `COc1ccc(-c2cc(C(F)(F)F)nc(SCC(=O)NCc3ccco3)n2)cc1OC` the value was 3%; for `CCC1Oc2ccc(C)cc2N(CC(=O)NCCCN2CCCCC2CC)C1=O` (configuration not stated), 4%. In the case of `CC(C)c1ccc(-c2nc(N3CCCCC3)[nH]c(=O)c2C#N)cc1`, the inhibition is 5%.

For the compound `Cc1ccc(-c2noc(C3CCCN(C(=O)c4ccc(F)cc4F)C3)n2)cc1` (configuration not stated), the inhibition was 0%.

As for `Cc1nnc2n(-c3ccccc3)c(=O)c3c4c(sc3n12)CCCC4`, the inhibition is 2%. `CC(C)COc1nc2ccccc2nc1C(C#N)C(=O)NC1CCCCC1` (configuration not stated): the inhibition is 0%.

Take `O=C(CN1C(=O)C2CC=C(Cl)CC2C1=O)Nc1ccc(C(=O)O)cc1` (configuration not stated): the inhibition is 0%.
